Screening results deposited in PubChem BioAssay by National Center for Advancing Translational Sciences (NCATS).
DT40 TDP1 no CPT = qHTS for Inhibitors of human tyrosyl-DNA phosphodiesterase 1 (TDP1): qHTS in cells in absence of CPT; DT40 Tdp1-/- hTDP1 cells, no CPT, ATP luminescence, 48 h; Potency, µM (doses to about 46.2 µM), for the others: at the top dose activity change, negative = growth inhibition, hits mostly inhibitors; hit rate 15% among 420,000; further: on the % scale 0 is the no-effect control and ±100 the full control effect; nearly all actives have a fitted effect of over 55% in size
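A cellular qHTS used chicken DT40 cells lacking endogenous Tdp1 but carrying stably transfected human TDP1. Compounds were applied without camptothecin, and cell growth kinetics were judged by ATP-dependent luminescence after ≥48 hr.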
DT40 TDP1 CPT = DT40-hTDP1 cell growth loss with CPT | chicken DT40 Tdp1-/-;hTDP1 cells + 20 nM CPT, ATP luminescence, 48 h | Potency, µM (top dose mostly 46.2 µM), inactives show top-dose activity change, negative = growth inhibition, actives largely listed as inhibitors | hit rate 12% among 420,000 | AID 686979; further: on the % scale 0 is the no-effect control and ±100 the full control effect; nearly all actives have a fitted effect of over 55% in size
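Cell growth measured by CellTiter-Glo luminescence after a minimum 48 h, 37 C compound exposure with 20 nM CPT in Tdp1-knockout DT40 cells stably expressing hTDP1, seeded 400/well; qHTS titration format.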
ClpP mod = qHTS Assay for Activators of ClpP | ATP-dependent Clp protease proteolytic subunit (Bacillus subtilis (strain 168)), P80244 | purified B. subtilis ClpP, FRET peptide cleavage, 20 min | hit rate 1.9% among 340,000 | Potency, µM (highest dose often 57.5 µM), inactives show at the highest dose activity change, negative = active | AID 651965, 2013; active means well fitted falling curve with a large enough effect; inconclusive means small, poorly fitted or top-dose-only effect; inactive means no such curve, though single readings can be large or run the other way; further: the source files actives as falling curves though it sought activators and does not explain the sign; nearly all actives have a fitted effect of over 65% in size
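FRET quenching reversal measured ClpP activation: 10 microg/mL B. subtilis ClpP at pH 8 with the FRET-FV decapeptide, read at 430 nm after 320 nm excitation. The 20-min minus 0-min signal was scaled between DMSO/no-enzyme wells and ADEP (5.8 microM final).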
TDP1 inh = inhibitors of human tyrosyl-DNA phosphodiesterase TDP1; Q9NUW8; recombinant TDP1, AlphaScreen DNA substrate cleavage; Potency, µM (titrated, usually from 130 µM), without a hit: top-dose activity change, negative = inhibition, most hits filed as inhibitors; hit rate 0.28% among 350,000; AID 485290; further: on the % scale 0 is the no-effect control and ±100 the full control effect; nearly all actives have a fitted effect of over 40% in size
Target sequence (Q9NUW8 whole entry, looked up): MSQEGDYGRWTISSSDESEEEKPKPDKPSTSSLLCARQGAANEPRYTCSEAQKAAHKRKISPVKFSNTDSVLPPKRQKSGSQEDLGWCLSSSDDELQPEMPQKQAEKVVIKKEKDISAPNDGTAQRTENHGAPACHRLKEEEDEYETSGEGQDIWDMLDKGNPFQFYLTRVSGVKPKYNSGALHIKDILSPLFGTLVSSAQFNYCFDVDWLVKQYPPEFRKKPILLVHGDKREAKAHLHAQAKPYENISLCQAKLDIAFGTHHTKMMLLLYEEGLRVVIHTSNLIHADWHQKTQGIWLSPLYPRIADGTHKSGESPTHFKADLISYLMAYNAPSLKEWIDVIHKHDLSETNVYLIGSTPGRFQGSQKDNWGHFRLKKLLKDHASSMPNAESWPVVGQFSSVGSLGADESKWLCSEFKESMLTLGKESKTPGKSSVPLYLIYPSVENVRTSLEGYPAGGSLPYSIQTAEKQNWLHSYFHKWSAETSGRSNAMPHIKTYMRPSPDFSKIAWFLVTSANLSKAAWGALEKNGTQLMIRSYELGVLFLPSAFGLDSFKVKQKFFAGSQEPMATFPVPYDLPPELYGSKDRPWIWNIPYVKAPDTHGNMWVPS
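Here, a 5' biotin and 3' phosphotyrosine-FITC DNA oligonucleotide reports Tdp1 activity: intact substrate bridges AlphaScreen beads, while cleavage leaves a 3' phosphate and drops signal. All incubations at room temperature.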
Starred values were filed as active, the others as inactive; u = inconclusive; x = not tested or not shown; [ ] = dose if it differs, or a comment. In the library only some 17% were active in any assay of this set; here they are far more common. Unless noted, the call rests on the fitted dose curve; in most records, active means well fitted curve in the direction sought with a large enough effect; inconclusive means small, poorly fitted or top-dose-only effect, or another doubt; inactive means no such curve, though single readings can be large; an effect the other way counts as inactive or inconclusive. Potency means the concentration at half of the fitted maximal effect.

SMILES | DT40 TDP1 no CPT | DT40 TDP1 CPT | ClpP mod | TDP1 inh
O=[N+]([O-])c1ccc(CSc2ncnc3c2ncn3[C@@H]2O[C@H](CO)[C@H](O)[C@H]2O)cc1 | x | x | x | 9%
COc1ccc(OC)c(C(=O)N2CCCC(Nc3ccc(F)cc3)C2)c1 (stereo not drawn) | -14% | -4% | -2% | 2%[56.1 µM]
CC(=O)OC(C)OC(=O)C(C)c1ccc(-c2ccccc2)c(F)c1 (stereo not drawn) | -10% | 0% | x | x
O=C(CCn1nnc2ccccc21)OCC(=O)c1ccc(F)cc1 | -14% | 2% | x | -1%[0.0935 µM]
CCOc1ccc(-n2c(C)c(C(C)=O)c3cc(OCC(N)=O)ccc32)cc1 | 8% | -1% | 1% | -3%
Cc1ccc(-n2c(SCC(=O)N3CCC(C)CC3)nc3c([nH]c4ccccc43)c2=O)cc1 | -23% | -24% | -6% | 9%
CCc1ccccc1NC(=O)CN(Cc1ccccc1)S(=O)(=O)c1ccc(Br)cc1 | u | u | -1% | 1%[2.28 µM]
COc1ccccc1-c1c(C(F)(F)F)oc2cc(OC(=O)c3ccc([N+](=O)[O-])cc3)ccc2c1=O | u | u | 1% | 8%
CC(C)Oc1ccc(F)cc1-c1cc(C(=O)Nc2ccccc2)[nH]n1 | u | u | 0% | x
Cc1onc(-c2c(F)cccc2Cl)c1C(=O)Nc1nnc(C(F)(F)F)s1 | 15µM* | 12µM* | -7% | 3%
COc1ccccc1Cc1c(-c2ccc(OC)c(OC)c2)nc2ccc(Br)cn12 | 5.8µM* | 18µM* | -6% | x
COc1cc(OC)c(NC(c2nnc(-c3ccccc3)o2)c2ccc(F)cc2Cl)cc1Cl (stereo not drawn) | 18µM* | u | -7% | 8%
Cc1ccc(C(=O)NCCc2ccc(Cl)cc2)cc1-n1c(C)nc2cccnc21 | 23µM* | u | u | 3%
CCOC(=O)Nc1nc(-c2ccccc2)c(C(=O)c2ccccc2)s1 | 0.65µM* | 0.58µM* | 1% | 0%
CCCCCCCCN1[C@@H](CC(=O)OCC)c2cc(C(F)(F)F)ccc2S1(=O)=O | 16µM* | u | 2% | x
COc1ccc(CCNC(=O)CC(c2ccccc2)c2cccc(C)c2O)cc1OC (stereo not drawn) | 9.2µM* | 12µM* | x | 2%
Cc1ccc(-c2cc(C(=O)N3CCOCC3)c3cc(C)ccc3n2)cc1 | u | -1% | x | 9%
C=C(C)c1cccc(C(C)(C)NC(=O)N2CCC(C)CC2)c1 | u | 18µM* | 1% | 2%
CCOC(=O)c1cc(=O)c2ccc(OCC(=O)Nc3ccc(F)cc3)cc2o1 | -17% | -6% | 2% | 5%
CCOC(=O)C1(C)CCCCCN1C(=O)c1ccco1 (stereo not drawn) | u | -18% | 1% | x
COc1ccccc1CNc1ncnc2sc(C(=O)N(C)C(C)C)c(C)c12 | u | -4%[9.04 µM] | x | x
CCc1ccc(NC(=O)C(=O)NCCc2sc(-c3ccc(OC)c(OC)c3)nc2C)cc1 | x | x | 4% | -1%
O=C(NC(=S)Nc1ccc2c(c1)OCCO2)c1cccc(Br)c1 | u | 15µM* | -1% | 7%
O=[N+]([O-])c1cc(-c2nc(-c3ccccc3)no2)ccc1N1CCCC1 | -12% | -7% | 1% | 0%
Cc1ccc(Nc2nc(N)nc(-c3oc4ccccc4c3C)n2)cc1 | 0.058µM* | 0.21µM* | x | 0%
SMILES | DT40 TDP1 no CPT | DT40 TDP1 CPT | ClpP mod | TDP1 inh
NC(=O)c1ccc(NC(=O)CCc2nc3ccccc3s2)cc1 | -6% | 1% | -2% | 2%
COc1ccc(N2C(=O)[C@@H]3[C@H](C2=O)[C@H]2c4ccccc4C=CN2[C@@H]3C(C)=O)cc1 | 16µM* | u | -2% | 7%
CN(C)c1ccc(-c2cc(NC=O)c3ncc(-c4ccc(F)c(Cl)c4)n3c2)cc1 | u | u | -18% | x
CCCSc1nc(=O)c2c(n1C)NC(=O)CC2c1cccc(F)c1F (stereo not drawn) | -9% | -5% | 0% | u
c1ccc(COC(CN2CCCCCC2)CN2CCCCCC2)cc1 | 21µM* | 10µM* | 1% | x
CCCc1nc2cc(C)c(Br)c(C)n2c1Cc1ccsc1 | 18µM* | 12µM* | -5% | x
COc1ccc(-c2nc3ccccc3s2)cc1NC(=O)c1cc(OC)c(OC)c(OC)c1 | -25% | u | -3% | 0%
COc1ccc(NS(=O)(=O)c2ccc(-n3cccn3)cc2)cc1OC | 4.6µM* | 5.8µM* | -2% | -4%
CC1CN(C(=O)/C=C/c2ccc([N+](=O)[O-])s2)CC(C)O1 (stereo not drawn) | 15µM* | u | x | 5%
COc1ccccc1CN(C)CC(=O)Nc1cccc2ccccc12 | 26µM* | 26µM* | x | 5%
COc1ccc(C(=O)N(Cc2ccco2)Cc2cc3cc(C)ccc3[nH]c2=O)cc1OC | 16µM* | u | -18% | x
C[C@@H]1CN([C@@H](C)CO)C(=O)c2cc(N(C)C)ccc2O[C@@H](C)CCCCO[C@@H]1CN(C)Cc1ccc2c(c1)OCO2 | 16µM* | 16µM* | -1% | x
CC#CC(=O)N1CCC(CO)(CCc2ccccc2)CC1 | 1% | -3% | 0% | 3%
Cc1cccc(Nc2nc(NCCCN3CCOCC3)nc(N)c2[N+](=O)[O-])c1 | 15µM* | 16µM* | 20µM* | 3%
O=C1C(Cl)=C(NCc2cccnc2)C(=O)c2ccccc21 | 8.2µM* | 13µM* | x | x
O=C(N/N=C/c1ccccc1Cl)c1ccncc1 | -13% | 0% | 1% | 2%
CCOCCCn1cnc2c3cc(F)ccc3n(C)c2c1=O | u | -12% | 4% | 8%
CNC(=O)c1ccc2nc(-c3ccco3)c(-c3ccco3)nc2c1 | u | 20µM* | -16% | 11µM*
CCCC(=O)N(c1ccc2oc(-c3ccccc3)c(C(=O)OCC)c2c1)S(=O)(=O)c1ccc(C)cc1 | 5.8µM* | u | 4% | -2%[12.3 µM]
O=C(Cn1ncc2c3ccccc3n(Cc3ccccc3)c2c1=O)NCCCN1CCCCC1 | u | -17% | -29% | -3%
Cc1nnsc1C(=O)NC1CCCc2c1cnn2-c1ccc(C(C)(C)C)cc1 (stereo not drawn) | 7.3µM* | 10µM* | 1% | 4%
COc1cc(C(=O)NCC(=O)N/N=C/c2ccc(-c3ccc([N+](=O)[O-])cc3)o2)cc(OC)c1OC | 21µM* | u | x | 11%
Cc1nc2cccnc2n1-c1cccc(C(=O)NCCc2ccc(Cl)cc2)c1 | 18µM* | u | -3% | 6%
Cc1ccc(C2C(=O)N(C3CCCCCC3)CC(=O)N2C(C)C)cc1 (stereo not drawn) | 26µM* | u | 2% | 3%
COc1ccccc1-n1c(SCc2cc(=O)oc3cc(O)ccc23)nc2ccccc2c1=O | u | 23µM* | -54% | 0%
CCOC(=O)C(=CNc1ccc(OC)cc1[N+](=O)[O-])C(=O)OCC | 12µM* | 16µM* | -1% | 0%
Cc1ccc(C(=O)NC(=S)Nc2ccc(-c3cc4ccccc4oc3=O)cc2)c(C)c1 | 23µM* | u | 8% | 4%
O=C(CNC(=S)NC(=O)c1cccc([N+](=O)[O-])c1)c1ccccc1 | -14% | -7% | x | 4%
